# Measurements reported in article PMC7862700, “An all-to-all approach to the identification of sequence-specific readers for epigenetic DNA modifications on cytosine”.
# How the values were obtained:
# Test in all cases: DAPPL (digital affinity profiling via proximity ligation, sequencing); 10 mM Tris-HCl pH 7.5, 50 mM NaCl, 1 mM DTT, 4% glycerol, room temperature, 30 min; GST-TFs on glutathione beads, 16-mer random dsDNA library, 0.1% formaldehyde crosslink after washing; high values mean tight binding
# Conditions in all cases: protein: recombinant; tags: N-terminal GST; dsDNA, one strand shown
# ELK1 = target: T1, ELK1 (Homo sapiens, UniProt P19419 1-428)
# T1 sequence: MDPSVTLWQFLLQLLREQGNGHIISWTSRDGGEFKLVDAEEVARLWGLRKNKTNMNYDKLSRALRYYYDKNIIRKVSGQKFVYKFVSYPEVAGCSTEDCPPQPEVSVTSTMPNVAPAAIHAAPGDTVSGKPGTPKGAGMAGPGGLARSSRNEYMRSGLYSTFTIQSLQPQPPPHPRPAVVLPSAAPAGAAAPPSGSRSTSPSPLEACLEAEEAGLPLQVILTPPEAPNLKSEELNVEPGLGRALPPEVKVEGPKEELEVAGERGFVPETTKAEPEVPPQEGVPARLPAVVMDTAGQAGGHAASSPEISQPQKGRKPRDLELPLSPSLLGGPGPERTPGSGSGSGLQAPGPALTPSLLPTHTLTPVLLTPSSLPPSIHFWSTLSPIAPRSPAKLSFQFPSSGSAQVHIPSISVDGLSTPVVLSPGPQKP
# Summary of the method: (§1)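 Beads coated with glutathione captured GST-fused human transcription factors that had been expressed in yeast, and the factors were then given DNA barcodes and pooled with a tag-only sample. The pools were incubated with 200 nmole of a random double-stranded 16-mer DNA library in Tris/NaCl/DTT/glycerol buffer for 30 min at room temperature, washed, crosslinked with 0.1% formaldehyde and proximity-ligated with BsaI/T4 ligase at 37 °C for 1 h. PCR amplification and Illumina NextSeq500 sequencing came last. Binding signal is each hexamer's read frequency for a factor divided by its frequency for the tag-only sample.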
# GABPA = target: T2, GABPA (Homo sapiens, UniProt Q06546 1-454)
# T2 sequence: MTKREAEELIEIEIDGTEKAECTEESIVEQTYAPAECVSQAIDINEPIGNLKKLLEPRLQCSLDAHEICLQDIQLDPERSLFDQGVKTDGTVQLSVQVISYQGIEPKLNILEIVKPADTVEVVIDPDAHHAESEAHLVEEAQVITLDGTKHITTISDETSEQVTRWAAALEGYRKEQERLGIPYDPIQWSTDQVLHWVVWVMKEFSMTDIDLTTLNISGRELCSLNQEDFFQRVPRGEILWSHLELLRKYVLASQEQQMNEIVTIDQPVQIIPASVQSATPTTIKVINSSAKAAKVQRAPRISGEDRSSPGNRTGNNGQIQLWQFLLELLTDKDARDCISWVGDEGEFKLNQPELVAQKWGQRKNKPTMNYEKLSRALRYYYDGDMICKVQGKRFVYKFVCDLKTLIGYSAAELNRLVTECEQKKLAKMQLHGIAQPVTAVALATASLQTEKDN
# Summary of the method: as §1
# ELF1 = ELF1 (Homo sapiens, UniProt P32519 1-619)
# ELF1, sequence (P32519 whole entry): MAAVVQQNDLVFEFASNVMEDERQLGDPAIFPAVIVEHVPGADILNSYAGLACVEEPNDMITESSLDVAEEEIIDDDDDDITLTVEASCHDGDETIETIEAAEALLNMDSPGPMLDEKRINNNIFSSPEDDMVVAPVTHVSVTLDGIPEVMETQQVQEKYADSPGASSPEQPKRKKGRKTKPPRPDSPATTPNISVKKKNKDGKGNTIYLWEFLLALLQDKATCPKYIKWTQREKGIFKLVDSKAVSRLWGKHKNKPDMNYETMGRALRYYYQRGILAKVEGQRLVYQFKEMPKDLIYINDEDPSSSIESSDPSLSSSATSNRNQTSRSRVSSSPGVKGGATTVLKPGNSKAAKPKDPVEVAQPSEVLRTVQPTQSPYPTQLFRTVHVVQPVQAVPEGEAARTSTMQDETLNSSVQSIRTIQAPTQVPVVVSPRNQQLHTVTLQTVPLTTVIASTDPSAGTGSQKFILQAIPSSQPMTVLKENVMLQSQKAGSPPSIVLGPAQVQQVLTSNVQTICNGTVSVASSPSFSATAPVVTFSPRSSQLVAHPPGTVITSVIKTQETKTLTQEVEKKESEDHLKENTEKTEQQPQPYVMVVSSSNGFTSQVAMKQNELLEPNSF
# Summary of the method: as §1
# EHF = target: T3, EHF (Homo sapiens, UniProt Q9NZC4 1-300)
# T3 sequence: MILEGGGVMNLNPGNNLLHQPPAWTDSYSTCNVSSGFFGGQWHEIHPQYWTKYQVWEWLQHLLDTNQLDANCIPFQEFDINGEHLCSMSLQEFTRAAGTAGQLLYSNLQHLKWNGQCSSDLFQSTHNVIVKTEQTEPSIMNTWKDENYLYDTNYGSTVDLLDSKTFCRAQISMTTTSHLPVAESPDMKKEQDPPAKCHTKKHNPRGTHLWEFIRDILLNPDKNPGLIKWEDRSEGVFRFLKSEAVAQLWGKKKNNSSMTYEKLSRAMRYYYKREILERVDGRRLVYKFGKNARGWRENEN
# Summary of the method: as §1
# SPIB = SPIB (Homo sapiens, UniProt Q01892 1-262)
# SPIB, sequence (Q01892 whole entry): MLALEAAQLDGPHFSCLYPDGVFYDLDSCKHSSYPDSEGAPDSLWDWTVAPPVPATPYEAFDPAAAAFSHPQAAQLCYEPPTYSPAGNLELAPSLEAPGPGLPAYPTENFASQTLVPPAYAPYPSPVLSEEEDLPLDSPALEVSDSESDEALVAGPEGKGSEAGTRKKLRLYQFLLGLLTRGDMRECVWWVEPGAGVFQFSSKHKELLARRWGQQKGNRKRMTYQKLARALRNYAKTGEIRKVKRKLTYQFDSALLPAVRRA
# Summary of the method: as §1
# ELK3 = target: T4, ELK3 (Homo sapiens, UniProt P41970 1-407)
# T4 sequence: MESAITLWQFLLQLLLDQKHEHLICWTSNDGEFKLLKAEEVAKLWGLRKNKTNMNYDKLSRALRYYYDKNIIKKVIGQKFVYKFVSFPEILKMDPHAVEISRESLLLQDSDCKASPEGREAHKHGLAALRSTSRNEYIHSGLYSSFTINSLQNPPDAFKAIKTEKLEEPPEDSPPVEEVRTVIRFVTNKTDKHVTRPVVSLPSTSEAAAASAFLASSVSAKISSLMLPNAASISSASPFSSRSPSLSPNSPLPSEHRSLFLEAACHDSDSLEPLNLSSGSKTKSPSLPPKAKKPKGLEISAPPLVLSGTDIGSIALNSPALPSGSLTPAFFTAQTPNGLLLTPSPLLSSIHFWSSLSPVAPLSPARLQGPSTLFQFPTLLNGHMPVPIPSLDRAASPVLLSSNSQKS
# Summary of the method: as §1
# SPIC = target: T5, SPIC (Homo sapiens, UniProt Q8N5J4 1-248)
# T5 sequence: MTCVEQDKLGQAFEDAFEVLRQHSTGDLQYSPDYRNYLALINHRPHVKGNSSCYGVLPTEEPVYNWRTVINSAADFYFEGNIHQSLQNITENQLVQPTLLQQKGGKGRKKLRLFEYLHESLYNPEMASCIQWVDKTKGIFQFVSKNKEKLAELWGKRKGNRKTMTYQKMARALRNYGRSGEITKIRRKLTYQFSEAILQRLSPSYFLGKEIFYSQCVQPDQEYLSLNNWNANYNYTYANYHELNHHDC
# Summary of the method: as §1
# ELF4 = ELF4 (Homo sapiens, UniProt Q99607 1-663)
# ELF4, sequence (Q99607 whole entry): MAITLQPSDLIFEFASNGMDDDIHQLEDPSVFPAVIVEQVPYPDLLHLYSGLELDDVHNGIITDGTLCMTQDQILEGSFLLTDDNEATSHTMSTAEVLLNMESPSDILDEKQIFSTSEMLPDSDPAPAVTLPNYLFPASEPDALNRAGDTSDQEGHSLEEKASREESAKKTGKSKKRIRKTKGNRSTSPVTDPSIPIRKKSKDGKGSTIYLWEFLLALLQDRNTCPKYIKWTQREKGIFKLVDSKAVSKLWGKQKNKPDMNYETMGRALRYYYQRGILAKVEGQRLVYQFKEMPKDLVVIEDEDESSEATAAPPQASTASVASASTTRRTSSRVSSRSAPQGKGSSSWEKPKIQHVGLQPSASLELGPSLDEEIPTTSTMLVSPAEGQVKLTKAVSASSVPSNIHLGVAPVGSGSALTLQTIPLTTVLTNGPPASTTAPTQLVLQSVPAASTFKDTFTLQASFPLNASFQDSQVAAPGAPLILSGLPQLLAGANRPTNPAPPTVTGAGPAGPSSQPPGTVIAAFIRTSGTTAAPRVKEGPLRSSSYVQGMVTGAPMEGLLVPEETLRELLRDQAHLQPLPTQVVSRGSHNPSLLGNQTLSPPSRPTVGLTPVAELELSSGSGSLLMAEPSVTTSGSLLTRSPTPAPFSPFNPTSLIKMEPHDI
# Summary of the method: as §1
# ERF = target: T6, ERF (Homo sapiens, UniProt P50548 1-548)
# T6 sequence: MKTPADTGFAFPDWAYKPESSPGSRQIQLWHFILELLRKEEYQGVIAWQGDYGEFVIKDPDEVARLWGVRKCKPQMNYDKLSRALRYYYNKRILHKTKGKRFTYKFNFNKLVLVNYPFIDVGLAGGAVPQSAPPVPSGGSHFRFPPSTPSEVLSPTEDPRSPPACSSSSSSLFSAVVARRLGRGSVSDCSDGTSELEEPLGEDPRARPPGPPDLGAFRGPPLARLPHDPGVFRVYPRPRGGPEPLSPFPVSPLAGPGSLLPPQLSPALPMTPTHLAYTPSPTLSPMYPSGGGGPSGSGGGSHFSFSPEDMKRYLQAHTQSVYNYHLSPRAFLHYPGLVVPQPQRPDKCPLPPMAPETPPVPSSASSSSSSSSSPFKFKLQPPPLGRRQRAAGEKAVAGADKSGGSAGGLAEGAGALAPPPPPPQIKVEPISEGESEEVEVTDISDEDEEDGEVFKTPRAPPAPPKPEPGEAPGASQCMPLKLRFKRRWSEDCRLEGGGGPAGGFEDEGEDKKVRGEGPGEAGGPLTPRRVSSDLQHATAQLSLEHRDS
# Summary of the method: as §1
# SPDEF = target: T7, SPDEF (Homo sapiens, UniProt O95238 1-335)
# T7 sequence: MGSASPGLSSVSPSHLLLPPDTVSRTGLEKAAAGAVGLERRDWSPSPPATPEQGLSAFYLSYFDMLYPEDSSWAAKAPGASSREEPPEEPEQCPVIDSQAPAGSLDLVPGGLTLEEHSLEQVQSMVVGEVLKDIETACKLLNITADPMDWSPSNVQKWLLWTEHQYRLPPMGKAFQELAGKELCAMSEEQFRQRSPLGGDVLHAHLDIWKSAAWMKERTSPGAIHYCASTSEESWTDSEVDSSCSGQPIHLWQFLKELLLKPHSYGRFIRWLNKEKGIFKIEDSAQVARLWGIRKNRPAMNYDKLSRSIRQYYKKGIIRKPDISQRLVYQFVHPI
# Summary of the method: as §1
# ETV7 = target: T8, ETV7 (Homo sapiens, UniProt Q9Y603 1-341)
# T8 sequence: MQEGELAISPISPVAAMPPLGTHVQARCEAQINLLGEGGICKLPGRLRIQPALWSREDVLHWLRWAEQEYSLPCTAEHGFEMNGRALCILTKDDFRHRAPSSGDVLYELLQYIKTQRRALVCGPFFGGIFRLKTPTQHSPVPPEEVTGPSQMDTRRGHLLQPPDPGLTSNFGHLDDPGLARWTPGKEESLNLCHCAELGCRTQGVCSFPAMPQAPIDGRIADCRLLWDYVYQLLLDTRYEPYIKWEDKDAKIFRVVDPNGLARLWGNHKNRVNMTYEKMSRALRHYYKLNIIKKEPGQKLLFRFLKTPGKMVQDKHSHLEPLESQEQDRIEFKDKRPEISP
# Summary of the method: as §1
# ETV3 = target: T9, ETV3 (Homo sapiens, UniProt P41162-2 1-143)
# T9 sequence: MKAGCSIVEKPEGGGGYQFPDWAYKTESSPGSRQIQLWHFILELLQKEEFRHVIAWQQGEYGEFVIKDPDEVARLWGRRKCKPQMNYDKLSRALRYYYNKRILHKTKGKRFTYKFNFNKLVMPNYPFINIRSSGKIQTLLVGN
# Summary of the method: as §1
# ETV6 = ETV6 (Homo sapiens, UniProt P41212 1-452)
# ETV6, sequence (P41212 whole entry): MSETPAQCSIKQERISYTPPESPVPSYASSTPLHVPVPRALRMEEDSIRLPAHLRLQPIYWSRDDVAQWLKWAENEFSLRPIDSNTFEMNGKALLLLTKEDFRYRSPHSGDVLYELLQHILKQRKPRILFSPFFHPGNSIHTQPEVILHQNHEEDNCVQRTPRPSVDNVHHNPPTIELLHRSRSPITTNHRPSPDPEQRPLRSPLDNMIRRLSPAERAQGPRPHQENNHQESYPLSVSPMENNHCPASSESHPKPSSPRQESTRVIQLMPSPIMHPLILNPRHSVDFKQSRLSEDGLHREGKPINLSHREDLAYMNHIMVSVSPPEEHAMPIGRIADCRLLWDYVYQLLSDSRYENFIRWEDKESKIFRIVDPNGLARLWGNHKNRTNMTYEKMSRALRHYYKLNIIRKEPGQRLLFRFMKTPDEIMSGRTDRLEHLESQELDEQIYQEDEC
# Summary of the method: as §1
sequence,measurement,setting,value
TTAAGA,binding signal,ELK1,"1.05 fold enrichment (6-mer frequency, TF over GST control)"
same,binding signal,GABPA,"1.09 fold enrichment (6-mer frequency, TF over GST control)"
same,binding signal,ELF1,"1.05 fold enrichment (6-mer frequency, TF over GST control)"
same,binding signal,EHF,"1.05 fold enrichment (6-mer frequency, TF over GST control)"
same,binding signal,SPIB,"1.07 fold enrichment (6-mer frequency, TF over GST control)"
same,binding signal,ELK3,"1.02 fold enrichment (6-mer frequency, TF over GST control)"
same,binding signal,SPIC,"1.12 fold enrichment (6-mer frequency, TF over GST control)"
same,binding signal,ELF4,"1.05 fold enrichment (6-mer frequency, TF over GST control)"
same,binding signal,ERF,"1.08 fold enrichment (6-mer frequency, TF over GST control)"
same,binding signal,SPDEF,"1.06 fold enrichment (6-mer frequency, TF over GST control)"
same,binding signal,ETV7,"1.13 fold enrichment (6-mer frequency, TF over GST control)"
same,binding signal,ETV3,"1.05 fold enrichment (6-mer frequency, TF over GST control)"
same,binding signal,ETV6,"1.05 fold enrichment (6-mer frequency, TF over GST control)"
